Among the data in PubChem BioAssay (NCI) are growth inhibition values, retold here.

This is part of a sample that, as a whole, favours compounds with a hit. Of some 79,000 tested, about 15% had one in any assay. Values without a mark were called inactive. Activity calls are given as the source filed them. Rule as the data show it: active = growth inhibition above about 70%; inactive = the rest.

A short description of experiment [1]: NCI Yeast Anticancer Drug Screen. Data for the rad50 strain (AID 155).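 Also: 0% = growth of vehicle-only cultures of the same strain.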 The conditions noted are these: S. cerevisiae rad50 strain growth inhibition; at 50.0 µM; hits give high values. In short, it runs like this:
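Readout: growth inhibition relative to vehicle-treated cultures. Compound exposure was carried out in a genetically defined yeast strain deficient in DNA damage repair.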

The nature of experiment [2]: NCI Yeast Anticancer Drug Screen. Data for the mec2-1 strain (AID 157). The conditions noted are these: S. cerevisiae mec2-1 strain, at 50.0 µM, hits give high values. In short, it runs like this: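 Compounds were applied to mec2-1 yeast cells. Their growth was then compared with that of vehicle-treated cultures to give growth inhibition.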
A short description of experiment [3]: NCI Yeast Anticancer Drug Screen. Data for the sgs1 mgt1 strain (AID 161).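 Also: 0% = growth of cultures given vehicle only.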 The note with it: S. cerevisiae sgs1 mgt1 strain, at 50.0 µM, hits give high values. In short, it runs like this:
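Growth of a repair-deficient yeast mutant was monitored after compound treatment and expressed as inhibition relative to vehicle-treated cultures.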

A short description of experiment [4]: NCI Yeast Anticancer Drug Screen. Data for the cln2 rad14 strain (AID 165).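 Also: 0% = growth equal to vehicle treated cultures.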 The conditions noted are these: S. cerevisiae cln2 rad14 strain, at 50.0 µM, hits give high values. In a few lines:
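Strain: cln2 rad14 yeast, altered in cell cycle control and DNA damage repair. Read-out: growth inhibition vs vehicle.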

Experiment [5] in a line: NCI Yeast Anticancer Drug Screen. Data for the bub3 strain (AID 167). The note with it: S. cerevisiae bub3 mutant strain, at 50.0 µM, hits give high values. In short, it runs like this: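 Readout: yeast growth inhibition, expressed relative to vehicle-only wells. The test organism is a mutant strain from a panel with lesions in DNA repair or checkpoint genes.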
Experiment [6] in a line: NCI Yeast Anticancer Drug Screen. Data for the mlh1 rad18 strain (AID 175). The note with it: S. cerevisiae mlh1 rad18 strain growth inhibition; at 50.0 µM; hits give high values. In a few lines:
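A repair-deficient yeast strain is exposed to test compound, and growth is scored relative to vehicle-treated controls.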

Turning to `CCC(CC)C(=O)OCCOCCOCCOC(=O)C(CC)CC`, the growth inhibition was -9.3% in experiment [1]; -16.8% in experiment [2]; -2.15% in experiment [3]; 6.8% in experiment [4]; -3.35% in experiment [5]; 1% in experiment [6].
For `c1ccc2c(c1)ccc1c2c[n+](CCCCCCCC[n+]2cc3c4ccccc4ccc3c3ccccc32)c2ccccc12`, the growth inhibition in experiment [1] is 88.4% (active); in experiment [2], 92.2% (active); in experiment [3], 87.5% (active); in experiment [4] it was 86.2% (active); in experiment [5] it was 83.2% (active); in experiment [6], 90.5% (active).
In the case of `FC(F)(Br)C(F)(Cl)Br` (stereo not given), the growth inhibition in experiment [1] was 18.6%; in experiment [2], 18.8%; in experiment [3] it was 17.6%; in experiment [4], 17.4%; in experiment [5], 1.5%; in experiment [6], 24.7%.
Take `O=C(O)/C(=C/c1ccccc1[N+](=O)[O-])c1ccccc1`: the growth inhibition in experiment [1] was 40.1%; in experiment [2] it was -16.1%; in experiment [3], 20.5%; in experiment [4] it was 17.5%; in experiment [5] it was -8.85%; in experiment [6] it was -12.7%.
For the compound `O=c1cc(CC(O)(c2ccccc2)c2ccccc2)cc[nH]1`, the growth inhibition in experiment [1] is 16.1%; in experiment [2], 3.8%; in experiment [3] it was -4.65%; in experiment [4] it was -10.8%; in experiment [5], -0.35%; in experiment [6], -1%.
Take `O=C1CN(CCN2CCCCC2)CC(=O)N2CCCCN12`: the growth inhibition was -32% in experiment [1]; -7.15% in experiment [2]; -8.65% in experiment [3]; 9.2% in experiment [4]; -5.75% in experiment [5]; -10.8% in experiment [6].
Turning to `O=C(/C=N\O)c1ccncc1`, the growth inhibition is -13.8% in experiment [1]; -16.9% in experiment [2]; -30.8% in experiment [3]; -16.1% in experiment [4]; -8.65% in experiment [5]; -35.7% in experiment [6].
As for `C(=C/c1ccccn1)/c1ccccc1`, the growth inhibition was 39.4% in experiment [1]; 15.1% in experiment [2]; 21.3% in experiment [3]; 16.5% in experiment [4]; 14.6% in experiment [5]; 11.1% in experiment [6].
In the case of `CSc1ccc(NC(=O)Oc2cc(C)c(Cl)cc2C(C)C)cc1`, the growth inhibition in experiment [1] was 39.6%; in experiment [2], 94.8% (active); in experiment [3] it was 91.8% (active); in experiment [4], 15.8%; in experiment [5], 97.8% (active); in experiment [6], 93.5% (active).
Consider `COC1c2ccccc2C(C)(C)c2nc3ccccc3cc21` (stereo not given), for which the growth inhibition was -1.05% in experiment [1]; -10% in experiment [2]; -4.6% in experiment [3]; -38% in experiment [4]; 1.6% in experiment [5]; -3.1% in experiment [6].
Consider `Cn1c(=O)c(-c2ccccc2)cc2ccccc21`, for which the growth inhibition in experiment [1] was -9.9%; in experiment [2] it was -12.9%; in experiment [3], -3.85%; in experiment [4], -1.95%; in experiment [5] it was -1.15%; in experiment [6] it was -16.6%.
With `CC(=O)Oc1ccc2c(c1)CC[C@@H]1C2[C@@H](O[N+](=O)[O-])C[C@@]2(C)C1CC[C@@H]2O[N+](=O)[O-]` (stereo not given in full), the growth inhibition in experiment [1] was 24.4%; in experiment [2] it was 7.9%; in experiment [3], 15.2%; in experiment [4], 10.1%; in experiment [5], 10.1%; in experiment [6] it was 14.8%.
Regarding `COc1ccc2[nH]c3c4c(cc(-c5ccccc5)c3c2c1)C(=O)N(c1ccccc1)C4=O`, the growth inhibition in experiment [1] was -11.1%; in experiment [2], -6%; in experiment [3], -16.6%; in experiment [4] it was 11.2%; in experiment [5] it was -4.3%; in experiment [6] it was -6.8%.
Turning to `COc1ccc(Nc2cc[nH]c(=O)c2NC(C)=O)cc1`, the growth inhibition is 20.7% in experiment [1]; 4.9% in experiment [2]; 32.3% in experiment [3]; 14.7% in experiment [4]; 9.75% in experiment [5]; 21% in experiment [6].
Turning to `CC(C)(C)C1=CC(=O)C(C#N)(C(C)(C)C)C1=O` (stereo not given), the growth inhibition in experiment [1] is 11.2%; in experiment [2] it was -5.7%; in experiment [3], 7.15%; in experiment [4] it was -36%; in experiment [5], 1.6%; in experiment [6] it was 6.55%.
`COc1cccc(/C=N/O)c1OC`: the growth inhibition was 6.75% in experiment [1]; 4.25% in experiment [2]; 2.6% in experiment [3]; 8.55% in experiment [4]; -1.85% in experiment [5]; 2% in experiment [6].
In the case of `CC1C2CC(CC(=O)N2)C1(C)C` (stereo not given), the growth inhibition in experiment [1] was 15.6%; in experiment [2] it was 21.6%; in experiment [3], 21.7%; in experiment [4] it was 15.1%; in experiment [5], 11.2%; in experiment [6] it was 13.6%.
Turning to `C=C1C(=O)OC(CCCCCCCCCCCCCC(C)=O)[C@H]1C(=O)O` (stereo not given in full), the growth inhibition in experiment [1] was 10.2%; in experiment [2] it was -9.75%; in experiment [3], 22.1%; in experiment [4], 4.85%; in experiment [5], -10.9%; in experiment [6] it was 9.8%.
Consider `CCNC(C(=O)O)C1CCCCC1` (stereo not given), for which the growth inhibition in experiment [1] was -6.45%; in experiment [2], -2.95%; in experiment [3], -1.65%; in experiment [4], 8.5%; in experiment [5] it was -0.8%; in experiment [6], -1.25%.
On to `Cc1ccc(S(=O)C(C)C(Cl)c2ccccc2)cc1` (stereo not given), for which the growth inhibition in experiment [1] was -3.6%; in experiment [2], 0.2%; in experiment [3], 5.6%; in experiment [4], 16.9%; in experiment [5] it was 11.7%; in experiment [6], 6.9%.
